Inconclusive results are not listed. Activity calls are given as the source filed them. Calls follow the shape of the dose curve; as a rule, active = well fitted cell-killing curve with a large enough effect in the repeat runs; inconclusive = weak or mixed curves, or effect the other way; inactive = no such curve, though single readings can be large or run the other way.

From PubChem BioAssay (Tox21) come the findings set out here.
% is scaled to controls: 0 for no effect and ±100 for the full control effect; potency is read from the fitted curve at half-maximal effect.

A short description of the first experiment: qHTS assay to identify small molecule antagonists of the glucocorticoid receptor (GR) signaling pathway - cell viability counter screen (AID 720693). Also: nearly all actives have a fitted effect of over 55% in size. To be noted: GR-bla HeLa viability, CellTiter-Glo luminescence, 18 h, with 5 nM dexamethasone present; series mostly up to 58.5 µM; viability change, negative = cytotoxic: at the top concentration. On the technique in general: In qHTS, concentration-response curves come from the screen itself.
Turning to `CC(CCl)OC(C)CCl` (centres undefined), the “viability change, negative = cytotoxic” value was -9.5% (inactive). Still for that read-out and setting: the figure for `CCCCCCC/C=C/C=O` is -3.39% (inactive). On the same count and under the same terms, then `FC(F)(Cl)C(F)(Cl)Cl`, with 12.5% (inactive); and `CCC(C)C1N=C(C)C(C)S1` (centres undefined), with 17% (inactive); and `O=C(Nc1ccccc1)c1cc([N+](=O)[O-])ccc1Cl`, with -0.864% (inactive).

With `O=C(Cl)c1ccc(F)c(Cl)c1`, the “viability change, negative = cytotoxic” value is -12.3% (inactive). Still for that read-out and setting: then `CC(=O)CC/C=C(\C)CC/C=C(\C)CC/C=C(\C)CCC=C(C)C`, with -2.9% (inactive); and `CCOc1ccc2c(c1)C(C)CC(C)(C)N2` (centres undefined), with -1.22% (inactive); and `CCCC1CCOC(C)S1` (centres undefined), with -6.73% (inactive). Still for that read-out and setting: then `N#Cc1ccc(CC(=O)c2cccc(C(F)(F)F)c2)cc1`, with 11.9% (inactive); and `O=C(OCCCCCOC(=O)c1ccccc1)c1ccccc1`, with -3.12% (inactive); and `Cc1c(Nc2ncccc2C(=O)O)cccc1C(F)(F)F`, with 6.06% [at 27 µM] (inactive). Regarding `O=C(O)c1ccc2c(c1)nc(C(=O)NC1CCN(C3CC3)CC1)n2Cc1cc(-c2ccc(Cl)s2)on1`, the “viability change, negative = cytotoxic” value is 20.5% [at 27 µM] (inactive). Still for that read-out and setting: then `C[C@@H](O)[C@H]1C(=O)N2C(C(=O)O)=C(S[C@@H]3CN[C@H](CNS(N)(=O)=O)C3)[C@H](C)[C@H]12`, with 11% (inactive). As for `CCCCCCOC(=O)c1ccccc1`, the “viability change, negative = cytotoxic” value was -17% (inactive). The same measure, in the same setting: the figure for `CCCCOC(=O)CC#N` is -0.132% [at 78.9 µM] (inactive). In the case of `Nc1ccccc1Nc1ccccc1`, the Potency was 55.1 µM (active). For the compound `Cc1cc(SC2=C(O)C[C@@](CCc3ccc(N)cc3)(C(C)C)OC2=O)c(C(C)(C)C)cc1CO`, the “viability change, negative = cytotoxic” value was 5.79% (inactive). Same read-out and setting: the figure for `O=C(N[C@@H](Cc1ccccc1)[C@@H](O)C(=O)N1C[C@@H](O)[C@@H](O)C1)c1cc2cc(Cl)ccc2[nH]1` is 6.86% (inactive); for `COC=O` it is -0.963% [at 7.04 µM] (inactive). Same read-out and setting: the figure for `CCN(CCCCOC(=O)c1ccc(OC)c(OC)c1)C(C)Cc1ccc(OC)cc1` (centres undefined) is 0.666% [at 27 µM] (inactive); for `COc1cc(CNC(=O)CCCC/C=C/C(C)C)ccc1O` it is -1.9% (inactive). The same measure, in the same setting: the figure for `CC/C=C/CCO` is -8.49% [at 78.9 µM] (inactive); for `C=CC(C)(O)CC/C=C(/C)CCC=C(C)C` (centres undefined) it is 5.08% (inactive); for `Clc1ccccc1-c1nc(-c2ccncc2)no1` it is -8.92% (inactive).

Regarding `C(/C=C/C=C/Nc1ccccc1)=Nc1ccccc1`, the “viability change, negative = cytotoxic” value is 7.43% (inactive). In the case of `O=C(O)c1ccccc1-n1cc(C(=O)O)c(=O)c2cc(Nc3c(F)cc(F)cc3Cl)c(Cl)cc21`, the “viability change, negative = cytotoxic” value was -1.49% (inactive).

On to `O=Cc1ccc([N+](=O)[O-])cc1`, for which the “viability change, negative = cytotoxic” value is -0.59% [at 78.9 µM] (inactive).

Take `CC(C)(Cc1c[nH]c2ccccc12)NCC(O)COc1ccccc1C#N` (centres undefined): the “viability change, negative = cytotoxic” value is 3.36% (inactive).

In the case of `CCc1c(C)[nH]c2c1C(=O)C(CN1CCOCC1)CC2` (centres undefined), the “viability change, negative = cytotoxic” value was 16.1% [at 27 µM] (inactive). The same measure, in the same setting: the figure for `CCOc1ccc(NC(C)=O)cc1N` is -0.3% [at 78.9 µM] (inactive). Consider `COc1ccc(C(=O)c2ccc(C)cc2)c(O)c1`, for which the Potency result was “inactive”. Regarding `C=C(C)C(=O)OCCCCCCCCCCOC(=O)C(=C)C`, the “viability change, negative = cytotoxic” value was 5.26% (inactive). Still for that read-out and setting: the figure for `CCCCCCCCCCCCCCCCC(=O)O` is -7.74% (inactive); for `CC(=O)c1cccnc1` it is 11.1% (inactive).

For `CCC[Si](OC)(OC)OC`, the “viability change, negative = cytotoxic” value was -1.55% (inactive).

A short description of a further experiment: qHTS assay for identifying genotoxic compounds that show differential cytotoxicity against isogenic chicken DT40 cell lines with known DNA damage response pathways - wild type cell line (AID 743012). Also: nearly all actives have a fitted effect of over 60% in size. The conditions noted are these: DT40 wild type chicken cells viability, CellTiter-Glo, 40 h; series mostly up to 68.4 µM; activity change, negative = cytotoxicity: at the top concentration. A digest of the protocol:
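Cells (DT40 wild type, 300/well) are treated with DMSO-dissolved compounds after a ~0.5 h pre-incubation and kept 40 h at 37 C/5% CO2. Viability is then measured by CellTiter-Glo luminescence following 30 min at room temperature.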
As to `CC(CCl)OC(C)CCl` (centres undefined), the “activity change, negative = cytotoxicity” value was 6.36% (inactive). Take `Oc1ccc(Oc2ccccc2)cc1`: the Potency was 20.6 µM (active). For the compound `FC(F)(Cl)C(F)(Cl)Cl`, the “activity change, negative = cytotoxicity” value is -1.44% (inactive).

Take `CCC(C)C1N=C(C)C(C)S1` (centres undefined): the “activity change, negative = cytotoxicity” value is -0.803% (inactive). With `O=C(Nc1ccccc1)c1cc([N+](=O)[O-])ccc1Cl`, the Potency is 68.6 µM (active). For `CC(=O)CC/C=C(\C)CC/C=C(\C)CC/C=C(\C)CCC=C(C)C`, the “activity change, negative = cytotoxicity” value was 0.332% (inactive). On to `CCOc1ccc2c(c1)C(C)CC(C)(C)N2` (centres undefined), for which the Potency was 27.3 µM (active). On to `CCCC1CCOC(C)S1` (centres undefined), for which the “activity change, negative = cytotoxicity” value was -0.194% (inactive).
